The supplement of paper PMC10849652
The full data set covers some 7,900 targets. This sample favours those with a hit. About 0.6% of all pairs of compound and target were hits. Values without a mark were called inactive.

Columns and labels:
Experiment in all cases: log2 fold change, soluble protein after heating vs DMSO (PISA); higher = thermal stabilisation; K562 cells, 10 uM, 30 min; active = over 0.2 and 3.5 SD of the protein, either way, in both replicates (recomputed)
[1] = compound: C1COCCN1CCN2C3=CC=CC=C3N=C2NC(=O)C4=CC(=CC=C4)[N+](=O)[O-] [IRAK-1-4 Inhibitor I]
Procedure, shortened: (§1)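 K562 cells at 2×10^6 cells/mL were treated with 10 μM compound for 30 min. Aliquots were heated for 3 min across 48°C-58°C, pooled, and extracted in PBS with 0.5% NP-40 at 4°C; soluble protein was the supernatant after 21,000xg for 90 min. Soluble protein was quantified by TMTpro 16plex LC-MS/MS with channel sums equalised, and reported as log2 fold change in thermal stability against DMSO controls, with values from duplicates.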

[2] = compound: C=CC(=O)N1CCC[C@@H](n2nc(-c3ccc(Oc4ccccc4)cc3)c3c(N)ncnc32)C1 [ibrutinib]
Procedure, shortened: as §1

[3] = compound: CC(=O)c1cnc2ccc(-c3cc(Cl)c(O)c(Cl)c3)nc2c1N[C@H]1CC[C@H](CN(C)C)CC1
Procedure, shortened: as §1

[4] = compound: CC(C)(C)Cn1c(N)nc2ccc(-c3[nH]c(C(C)(C)C)nc3-c3ccc(F)cc3)nc21 [ralimetinib]
Procedure, shortened: as §1

[5] = compound: CC(C)(O)CC(=O)NCCn1ccc2ncnc(Nc3ccc(Oc4cccc(C(F)(F)F)c4)c(Cl)c3)c21
Procedure, shortened: as §1

[6] = compound: CC(C)C1=C2N=C(C=C(N2N=C1)NCC3=CC=CC=C3)NCCCCCCN
Procedure, shortened: as §1

[7] = compound: CC(C)C[C@@H](C=O)NC(=O)[C@H](CC(C)C)NC(=O)[C@H](CC(C)C)NC(=O)OCc1ccccc1
Procedure, shortened: as §1

[8] = compound: CC(C)N(C[C@H]1O[C@@H](n2cnc3c(N)ncnc32)[C@H](O)[C@@H]1O)[C@H]1C[C@@H](CCc2nc3cc(C(C)(C)C)ccc3[nH]2)C1 [pinometostat]
Procedure, shortened: as §1

[9] = compound: CC1=C(C(CC(=O)N1)C2=CC=C(C=C2)C(F)(F)F)C(=O)NC3=C(C=C4C(=C3)C=NN4)F
Procedure, shortened: as §1

[10] = compound: CC1=C(C2=C(C=C1)C(=O)C3=CC=CC=C3N2CCCN)C
Procedure, shortened: as §1

Chain of UniProt Q00534 (Q00534 whole entry, looked up): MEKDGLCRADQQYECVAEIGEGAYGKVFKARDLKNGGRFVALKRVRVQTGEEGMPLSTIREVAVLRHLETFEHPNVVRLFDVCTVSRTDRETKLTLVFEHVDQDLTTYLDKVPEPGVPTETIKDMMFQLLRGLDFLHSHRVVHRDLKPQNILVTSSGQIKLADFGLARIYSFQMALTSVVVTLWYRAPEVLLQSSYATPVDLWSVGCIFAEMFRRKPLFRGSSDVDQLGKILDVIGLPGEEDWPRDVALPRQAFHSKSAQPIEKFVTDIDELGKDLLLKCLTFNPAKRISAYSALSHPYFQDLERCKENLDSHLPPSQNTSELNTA
Chain of UniProt A5YKK6 (A5YKK6 whole entry, looked up): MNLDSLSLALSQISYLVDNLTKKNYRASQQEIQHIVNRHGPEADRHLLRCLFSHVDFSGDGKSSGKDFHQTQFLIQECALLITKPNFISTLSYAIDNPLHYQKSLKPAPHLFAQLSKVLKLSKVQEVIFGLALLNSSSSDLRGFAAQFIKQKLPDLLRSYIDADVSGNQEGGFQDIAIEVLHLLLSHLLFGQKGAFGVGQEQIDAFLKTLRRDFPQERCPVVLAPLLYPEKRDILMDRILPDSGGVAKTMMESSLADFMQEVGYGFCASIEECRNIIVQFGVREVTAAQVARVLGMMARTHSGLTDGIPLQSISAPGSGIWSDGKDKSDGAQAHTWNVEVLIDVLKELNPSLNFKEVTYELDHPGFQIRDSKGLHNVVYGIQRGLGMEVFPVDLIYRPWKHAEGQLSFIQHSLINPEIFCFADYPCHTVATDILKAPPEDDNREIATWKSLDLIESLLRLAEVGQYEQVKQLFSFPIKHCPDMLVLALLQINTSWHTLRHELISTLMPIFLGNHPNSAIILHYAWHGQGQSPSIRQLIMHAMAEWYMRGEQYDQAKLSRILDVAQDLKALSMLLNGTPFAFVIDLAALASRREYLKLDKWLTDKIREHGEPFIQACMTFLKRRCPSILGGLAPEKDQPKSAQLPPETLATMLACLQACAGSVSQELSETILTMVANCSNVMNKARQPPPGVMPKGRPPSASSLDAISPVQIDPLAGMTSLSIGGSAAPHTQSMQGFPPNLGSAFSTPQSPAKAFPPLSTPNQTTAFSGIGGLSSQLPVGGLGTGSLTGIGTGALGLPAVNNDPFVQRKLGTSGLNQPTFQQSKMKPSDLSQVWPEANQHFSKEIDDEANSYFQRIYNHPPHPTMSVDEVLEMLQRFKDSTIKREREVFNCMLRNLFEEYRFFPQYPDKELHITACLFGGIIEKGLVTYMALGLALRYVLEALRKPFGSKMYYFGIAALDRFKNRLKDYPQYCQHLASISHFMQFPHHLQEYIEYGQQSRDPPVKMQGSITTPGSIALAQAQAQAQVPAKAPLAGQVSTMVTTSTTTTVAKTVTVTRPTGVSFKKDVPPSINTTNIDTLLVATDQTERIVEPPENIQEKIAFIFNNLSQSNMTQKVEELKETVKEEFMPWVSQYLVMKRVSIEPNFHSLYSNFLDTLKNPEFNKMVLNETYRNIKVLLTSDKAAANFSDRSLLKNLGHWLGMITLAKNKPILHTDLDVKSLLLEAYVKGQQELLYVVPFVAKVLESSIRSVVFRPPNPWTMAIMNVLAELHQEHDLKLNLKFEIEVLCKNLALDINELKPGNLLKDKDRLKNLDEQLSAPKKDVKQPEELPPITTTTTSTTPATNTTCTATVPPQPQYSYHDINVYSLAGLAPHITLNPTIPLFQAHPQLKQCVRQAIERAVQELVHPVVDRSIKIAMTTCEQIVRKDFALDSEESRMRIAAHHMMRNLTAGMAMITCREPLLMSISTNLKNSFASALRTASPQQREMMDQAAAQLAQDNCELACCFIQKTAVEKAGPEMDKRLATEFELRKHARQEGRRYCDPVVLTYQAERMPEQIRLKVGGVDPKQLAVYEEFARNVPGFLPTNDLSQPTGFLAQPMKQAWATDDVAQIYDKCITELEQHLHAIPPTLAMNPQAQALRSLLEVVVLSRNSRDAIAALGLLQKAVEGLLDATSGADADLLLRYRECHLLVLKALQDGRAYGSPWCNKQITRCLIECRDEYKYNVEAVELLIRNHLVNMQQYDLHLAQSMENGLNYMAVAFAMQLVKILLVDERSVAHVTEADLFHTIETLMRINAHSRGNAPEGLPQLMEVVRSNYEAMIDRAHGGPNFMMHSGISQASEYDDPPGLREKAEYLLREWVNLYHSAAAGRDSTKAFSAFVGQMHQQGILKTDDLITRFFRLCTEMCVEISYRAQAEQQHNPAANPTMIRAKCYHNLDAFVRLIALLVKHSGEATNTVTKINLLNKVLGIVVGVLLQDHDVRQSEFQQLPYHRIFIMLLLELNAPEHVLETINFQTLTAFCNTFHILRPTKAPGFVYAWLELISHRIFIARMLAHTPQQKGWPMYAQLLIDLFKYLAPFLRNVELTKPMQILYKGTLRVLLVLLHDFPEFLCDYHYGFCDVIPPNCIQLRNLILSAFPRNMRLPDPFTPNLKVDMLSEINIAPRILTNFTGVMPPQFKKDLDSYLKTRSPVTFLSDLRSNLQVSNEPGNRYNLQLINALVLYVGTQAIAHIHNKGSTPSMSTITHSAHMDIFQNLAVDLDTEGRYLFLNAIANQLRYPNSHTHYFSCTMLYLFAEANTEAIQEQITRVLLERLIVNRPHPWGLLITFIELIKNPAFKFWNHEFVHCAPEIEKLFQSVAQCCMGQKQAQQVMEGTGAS
Chain of UniProt Q13555 (Q13555 whole entry, looked up): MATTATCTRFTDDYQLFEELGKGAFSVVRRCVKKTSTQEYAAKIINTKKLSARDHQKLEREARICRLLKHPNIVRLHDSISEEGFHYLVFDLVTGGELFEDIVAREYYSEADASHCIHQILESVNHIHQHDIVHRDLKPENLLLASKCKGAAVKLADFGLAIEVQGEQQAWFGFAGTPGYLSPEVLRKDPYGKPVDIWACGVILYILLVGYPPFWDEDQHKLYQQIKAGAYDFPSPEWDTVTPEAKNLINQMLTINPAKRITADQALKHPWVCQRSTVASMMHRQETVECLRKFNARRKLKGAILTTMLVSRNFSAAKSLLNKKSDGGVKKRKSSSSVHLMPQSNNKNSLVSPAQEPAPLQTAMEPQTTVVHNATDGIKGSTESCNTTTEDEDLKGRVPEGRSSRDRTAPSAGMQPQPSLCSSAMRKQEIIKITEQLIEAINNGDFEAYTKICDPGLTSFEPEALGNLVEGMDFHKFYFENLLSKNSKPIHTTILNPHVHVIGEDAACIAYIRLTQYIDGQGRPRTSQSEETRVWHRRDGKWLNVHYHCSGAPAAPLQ
Chain of UniProt A6NHX0 (A6NHX0 whole entry, looked up): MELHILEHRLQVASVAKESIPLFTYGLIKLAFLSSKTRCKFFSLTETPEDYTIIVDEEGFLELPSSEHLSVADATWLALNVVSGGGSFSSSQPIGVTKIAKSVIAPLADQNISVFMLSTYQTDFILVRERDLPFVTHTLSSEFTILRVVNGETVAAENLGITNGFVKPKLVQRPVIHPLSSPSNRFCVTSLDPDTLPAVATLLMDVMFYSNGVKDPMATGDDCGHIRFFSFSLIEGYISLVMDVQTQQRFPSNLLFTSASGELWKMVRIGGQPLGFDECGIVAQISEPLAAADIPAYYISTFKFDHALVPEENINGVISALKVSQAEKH
Chain of UniProt P06493 (P06493 whole entry, looked up): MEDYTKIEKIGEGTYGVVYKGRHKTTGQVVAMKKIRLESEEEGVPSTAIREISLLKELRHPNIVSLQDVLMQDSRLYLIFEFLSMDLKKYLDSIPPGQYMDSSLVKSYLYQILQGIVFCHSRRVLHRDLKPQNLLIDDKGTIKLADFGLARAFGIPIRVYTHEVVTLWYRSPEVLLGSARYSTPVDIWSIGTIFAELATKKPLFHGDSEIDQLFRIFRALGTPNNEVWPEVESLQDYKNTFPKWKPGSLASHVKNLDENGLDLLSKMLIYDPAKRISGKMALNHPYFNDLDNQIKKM
Chain of UniProt Q96GQ5 (Q96GQ5 whole entry, looked up): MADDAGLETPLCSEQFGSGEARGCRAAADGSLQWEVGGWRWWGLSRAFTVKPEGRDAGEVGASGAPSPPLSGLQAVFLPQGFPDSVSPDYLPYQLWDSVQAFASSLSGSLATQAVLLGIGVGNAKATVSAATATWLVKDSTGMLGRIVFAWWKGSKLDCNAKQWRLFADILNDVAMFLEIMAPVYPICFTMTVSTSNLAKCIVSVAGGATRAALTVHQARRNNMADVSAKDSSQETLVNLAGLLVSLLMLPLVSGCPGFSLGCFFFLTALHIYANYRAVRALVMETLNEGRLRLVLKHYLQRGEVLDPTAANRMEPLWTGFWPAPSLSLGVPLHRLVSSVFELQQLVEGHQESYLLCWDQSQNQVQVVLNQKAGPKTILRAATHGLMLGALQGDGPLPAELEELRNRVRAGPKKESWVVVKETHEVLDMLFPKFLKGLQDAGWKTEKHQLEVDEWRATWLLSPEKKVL

| Target | log2 fold change [1] | log2 fold change [2] | log2 fold change [3] | log2 fold change [4] | log2 fold change [5] | log2 fold change [6] | log2 fold change [7] | log2 fold change [8] | log2 fold change [9] | log2 fold change [10] |
| --- | --- | --- | --- | --- | --- | --- | --- | --- | --- | --- |
| CNOT1 (UniProt A5YKK6) | -0.07 | -0.024 | -0.029 | 0.028 | -0.063 | -0.101 | 0.039 | 0.027 | 0.009 | 0.063 |
| CASTOR2 (UniProt A6NHX0) | 0.078 | 0.046 | 0.008 | -0.006 | 0.016 | 0.031 | 0.046 | -0.013 | -0.004 | 0.019 |
| CRYM-AS1 (UniProt A6NIL9) | 0.13 | 0.172 | -0.017 | -0.063 | -0.108 | -0.088 | 0.168 | 0.054 | 0.038 | -0.099 |
| CDK1 (UniProt P06493) | 0 | -0.046 | -0.401 (active) | -0.031 | -0.051 | -0.02 | 0.051 | 0 | 0.012 | -0.021 |
| CDK6 (UniProt Q00534) | -0.014 | 0.031 | 0.107 | 0.009 | -0.009 | -0.026 | 0.086 | 0.062 | 0.02 | -0.019 |
| CAMK2G isoform 6 (UniProt Q13555) | -0.008 | 0.004 | 0.181 | 0.118 | 0.039 | -0.016 | 0.038 | 0.067 | -0.075 | 0.063 |
| C16orf58 (UniProt Q96GQ5) | 0.031 | -0.022 | 0.01 | -0.017 | -0.045 | -0.199 | 0.001 | 0.005 | 0.001 | 0.045 |
